The results in this text go back to PubChem BioAssay (NCATS).

The target in assay [1] is Transient receptor potential cation channel subfamily V member 1 (Homo sapiens) (UniProt Q8NER1). Kind of assay: HTS Assay for Compounds that Act as Enhancers of the Vanilloid Receptor 1 (AID 488979). Further: 0% is about no effect. The essentials: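 Calcium influx kinetics via Fluo-8 (480/520 nm) in TRPV1-expressing cells, 2000/well cultured overnight at 35.5C. Compound-alone read 3 min (agonist phase), followed by EC20 capsaicin challenge for 2 min (enhancer phase).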

For assay [2], the target named is Thyrotropin receptor (Homo sapiens) (UniProt P16473). Put plainly: qHTS Assay for Antagonists of the Thyroid Stimulating Hormone Receptor (AID 488980). Further: series mostly up to about 58 µM; 0% is about no effect. The essentials:
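TSHR-HEK293 cells; 70 uM RO 20-1724 PDE inhibitor; compound + EC80 TSH (4 nM final); anti-cAMP cryptate antibody/cAMP-d2 in lysis buffer, 30 min RT; HTRF 665/620 nm read.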
In general terms: In qHTS, concentration-response curves come from the screen itself.

Assay [3] has as its target D(1A) dopamine receptor (Homo sapiens) (UniProt P21728). Kind of assay: HTS Assay for Allosteric Agonists of the Human D1 Dopamine Receptor: Primary Screen for Agonists (AID 488981). Further: 0% is about no effect. The essentials:
(§1)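 Calcium flux in an inducible, force-coupled HEK293 Trex D1 line (overnight at 30 C): agonist mode is the 180 s kinetic read after compound; potentiator mode is the following 180 s read after dopamine at EC20.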

Assay [4] shares this target. Put plainly: HTS Assay for Allosteric Agonists of the Human D1 Dopamine Receptor: Primary Screen for Potentiators (AID 488982). Further: 0% is about no effect. Summed up:
as §1

Assay [5] shares this target. Put plainly: HTS Assay for Allosteric Agonists of the Human D1 Dopamine Receptor: Primary Screen for Antagonists (AID 488983).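 Further: calcium flux response to an EC80 dopamine challenge measured with no-wash dye; nearly all actives have a fitted effect of over 65% in size.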 Further: potency means the concentration at half of the fitted maximal effect. The essentials:
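Screening of inducible HEK293 T-REx D1 cells: compound first, EC80 dopamine 180 s later, each phase read kinetically for calcium over 180 s.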

Assay [6] in a line: Validation screen for small molecules that induce genotoxicity in human embryonic kidney (HEK293T) cells expressing luciferase-tagged ELG1 (AID 493106). Further: 0% is about no effect. Summed up: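 Reporter-gene quantitative HTS in HEK293T cells carrying luciferase-tagged ELG1, whose level climbs under genotoxic stress. Compound exposure lasts 16 hr at 37 °C before luciferase detection.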
Assay [7] deals with Thyrotropin-releasing hormone receptor (Homo sapiens) (UniProt P34981). Put plainly: qHTS for Small Molecule Agonists and Allosteric Enhancers of Human TRH Receptor: Validation Screen for Agonists (AID 493127;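 active means calcium activation more than 3 SD above the typical response in the agonist read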;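 further: intracellular calcium rise by fluo-8 fluorescence before TRH EC20 addition; 0% is about no effect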). Particulars: TRH receptor agonist cell assay; at 2 µM; stronger effect = higher value. Summed up:
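Gq-coupled calcium mobilization in TRHR cells after compound addition, monitored kinetically with fluo-8 dye on an FDSS reader.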

Assay [8] in a line: Nrf2 qHTS screen for inhibitors: Validation (AID 493153; active means well fitted inhibition curve with a large enough effect in the main read-out, with a control signal flat, not every such curve was filed as active). Particulars: Potency: luciferase luminescence; viability change: measured here: cytotoxicity max response. The essentials:
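Dose-response validation uses reporter A549 cells with firefly luciferase under an antioxidant response element. Compounds stay on cells 18-24 h at 37°C, and luminescence indicates Nrf2-driven transcription.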

Assay [9] is described as follows: qHTS for Inhibitors of Cell Surface uPA Generation: Validation Assay (AID 493164).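 Further: RAW 264.7 macrophage cells exposed to compound for 18 h; 0% is about no effect.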 Summed up: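 RAW 264.7, 4000 cells/well, o/n plating; cpd 7-pt 1:5 dilution 2.45 nM–38.3 uM final; 18 h, 37 C/5% CO2; ATP-Lite, 5 s luminescence exposure.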
A short description of assay [10]: Validation screen for small molecules that induce DNA re-replication in SW480 colon adenocarcinoma cells (AID 504364). Further: 0% is about no effect. The essentials:
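Cells are treated 48 hr with test compound, stained 40 min with Hoechst at 37 C, and scanned for nuclear fluorescence; compounds inducing re-replication increase nuclei with elevated intensity.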

The target in assay [11] is Peptidyl-prolyl cis-trans isomerase NIMA-interacting 1 (Homo sapiens) (UniProt Q13526). Kind of assay: qHTS Validation Assay to Find Inhibitors of Pin1 (AID 504536; active means well fitted inhibition curve with a large enough effect in the polarisation, with a control signal flat, not every such curve was filed as active; the % refers to the polarisation;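 further: 0% = full Pin1 enzyme wells and -100% = no-enzyme wells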). Summed up:
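Fluorescence polarization competition: compounds (titration) displace HiFluor-488-labeled Pin1-1b peptide from Pin1 (0.3 uM final) in pH 7.5 HEPES buffer with DTT, 10 min at room temperature; %Activity normalized to no-enzyme wells, curves fitted.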

Assay [12] addresses Phosphoglycerate kinase, glycosomal (Trypanosoma brucei brucei) (UniProt P07378). Put plainly: qHTS Validation Assay to Find Inhibitors of Phosphoglycerate Kinase (AID 504547).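 Further: control wells lack PGK and mark full inhibition.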 The essentials:
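Inhibition of the enzyme is judged by a Kinase-Glo Plus luminescent signal following a one-hour incubation at room temperature. Because 1,3-BPG is unstable, it is made in situ by GAPDH at 100nM final; no-PGK wells define the baseline.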

Assay [13] has as its target phosphoglycerate mutase (Leishmania major) (UniProt Q4Q090). Put plainly: qHTS Validation Assay to Find Inhibitors of Phosphoglycerate Mutase (AID 504548). Further: series mostly up to about 58 µM; on the % scale 0 is the no-effect control and ±100 the full control effect. The settings on record: Potency: inhibition qHTS. Summed up: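 Lm PGAM at 1.25 nM final with substrate in 100 mM TEA pH 7.6, 5 mM MgCl2, 0.01% Tween-20; 45 min at room temperature. Kinase-GloPlus added, 10 min, end-point luminescence read.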

For assay [14], the target named is Ubiquitin carboxyl-terminal hydrolase 1 (Homo sapiens) (UniProt O94782). Kind of assay: Inhibitors of USP1/UAF1: Pilot qHTS (AID 504865).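 Further: rhodamine fluorescence freed from ubiquitin-rhodamine substrate followed over time; top concentration of the series differs between compounds; on the % scale 0 is the no-effect control and ±100 the full control effect; nearly all actives have a fitted effect of over 35% in size.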 The essentials:
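1nM USP1/UAF1 + cpd, 15 min RT; start w/ Ub-Rho 150nM final; kinetic FL 480/540 nm, 6 reads q60 s. Buffer 50mM HEPES pH 7.8, 0.5mM EDTA, 1mM TCEP, 0.01% Tween-20, 0.1 mg/ml BSA.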

The nature of assay [15]: qHTS for Inhibitors of ATXN expression: Validation of Cytotoxic Assay (AID 588349).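 Further: cells exposed to compound for 72 hr; on the % scale 0 is the no-effect control and ±100 the full control effect.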 The essentials: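 HEK293, compound dose series, 72 hr / 37 degrees C; viability via CellTiter Glo (intracellular ATP).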
A short description of assay [16]: qHTS for Inhibitors of ATXN expression: Validation (AID 588378). Further: nearly all actives have a fitted effect of over 75% in size. Further: potency means the concentration at half of the fitted maximal effect. Summed up:
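Cells: HEK293-ATXN2-FFLuc, phenol-red free DMEM, 2 h attachment. Compound pin-transfer, 24 h, 37 degrees C, 5% CO2. CellTiter-Fluor 30 min, Ex405/Em525; Bright-Glo 5 min, luminescence 2 s exposure.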

Assay [17] has as its target Galactokinase (Homo sapiens) (UniProt P51570). Put plainly: qHTS Validation Assay for Inhibitors of Human Galactokinase (GALK) (AID 493189). Further: 0% is about no effect. The essentials: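 Luminescence from leftover ATP (Kinase-Glo Plus, 10 min) served as read-out after a 1 h room-temperature reaction of 5 nM GALK, 100 uM galactose and 35 uM ATP at pH8.0.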

Inconclusive results are not listed. The source made the active and inactive calls. Unless noted, the call rests on the fitted dose curve; in most records, active means well fitted curve in the direction sought with a large enough effect; inconclusive means small, poorly fitted or top-dose-only effect, or another doubt; inactive means no such curve, though single readings can be large; an effect the other way counts as inactive or inconclusive.

Chain of D(1A) dopamine receptor (Homo sapiens) (P21728 whole entry, looked up): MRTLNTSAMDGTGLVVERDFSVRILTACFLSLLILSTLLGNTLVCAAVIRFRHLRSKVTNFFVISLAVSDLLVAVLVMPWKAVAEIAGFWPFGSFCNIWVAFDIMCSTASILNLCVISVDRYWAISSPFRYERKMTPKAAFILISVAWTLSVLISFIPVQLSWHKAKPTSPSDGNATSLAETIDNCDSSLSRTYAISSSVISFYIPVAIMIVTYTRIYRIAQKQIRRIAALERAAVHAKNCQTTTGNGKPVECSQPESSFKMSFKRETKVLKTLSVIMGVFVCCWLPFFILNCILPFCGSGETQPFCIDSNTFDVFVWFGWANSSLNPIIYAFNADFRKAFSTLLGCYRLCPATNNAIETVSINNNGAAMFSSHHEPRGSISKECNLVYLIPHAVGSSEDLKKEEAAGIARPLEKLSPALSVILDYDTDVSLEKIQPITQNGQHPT
Chain of Galactokinase (Homo sapiens) (P51570 whole entry, looked up): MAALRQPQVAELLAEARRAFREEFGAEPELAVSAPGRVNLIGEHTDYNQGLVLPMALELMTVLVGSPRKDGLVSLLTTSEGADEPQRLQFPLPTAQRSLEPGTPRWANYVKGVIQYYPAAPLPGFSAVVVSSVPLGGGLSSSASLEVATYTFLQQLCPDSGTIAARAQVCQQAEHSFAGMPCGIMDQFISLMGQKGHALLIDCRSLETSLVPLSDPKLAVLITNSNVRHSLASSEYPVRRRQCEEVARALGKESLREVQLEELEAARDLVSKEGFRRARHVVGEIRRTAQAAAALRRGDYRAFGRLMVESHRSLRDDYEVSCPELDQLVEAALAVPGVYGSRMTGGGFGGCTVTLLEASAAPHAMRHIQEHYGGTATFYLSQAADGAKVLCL
Chain of Ubiquitin carboxyl-terminal hydrolase 1 (Homo sapiens) (O94782 whole entry, looked up): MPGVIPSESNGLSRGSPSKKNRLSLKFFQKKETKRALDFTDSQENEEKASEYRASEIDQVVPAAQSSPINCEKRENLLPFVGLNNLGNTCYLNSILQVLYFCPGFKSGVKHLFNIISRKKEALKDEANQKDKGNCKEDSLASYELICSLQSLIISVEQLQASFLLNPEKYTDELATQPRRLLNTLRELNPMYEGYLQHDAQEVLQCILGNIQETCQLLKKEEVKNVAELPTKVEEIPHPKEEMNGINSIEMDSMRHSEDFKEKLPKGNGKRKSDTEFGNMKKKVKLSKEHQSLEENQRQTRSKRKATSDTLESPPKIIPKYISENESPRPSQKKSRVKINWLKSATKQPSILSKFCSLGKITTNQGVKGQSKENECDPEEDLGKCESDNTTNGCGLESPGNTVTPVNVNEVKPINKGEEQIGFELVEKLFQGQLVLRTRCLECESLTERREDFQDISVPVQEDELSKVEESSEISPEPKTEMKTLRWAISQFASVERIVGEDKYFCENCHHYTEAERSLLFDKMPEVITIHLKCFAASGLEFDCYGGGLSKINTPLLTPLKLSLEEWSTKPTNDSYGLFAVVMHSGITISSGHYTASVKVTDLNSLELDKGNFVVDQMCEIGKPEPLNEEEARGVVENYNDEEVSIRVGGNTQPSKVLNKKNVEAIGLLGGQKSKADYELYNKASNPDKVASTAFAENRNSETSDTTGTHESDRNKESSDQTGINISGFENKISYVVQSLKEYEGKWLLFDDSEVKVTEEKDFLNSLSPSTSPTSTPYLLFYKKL
Chain of Peptidyl-prolyl cis-trans isomerase NIMA-interacting 1 (Homo sapiens) (Q13526 whole entry, looked up): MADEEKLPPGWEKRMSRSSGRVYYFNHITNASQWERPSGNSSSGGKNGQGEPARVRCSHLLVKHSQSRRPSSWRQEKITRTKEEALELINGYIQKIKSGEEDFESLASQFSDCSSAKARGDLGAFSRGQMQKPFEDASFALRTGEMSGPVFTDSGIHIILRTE
Chain of Phosphoglycerate kinase, glycosomal (Trypanosoma brucei brucei) (P07378 whole entry, looked up): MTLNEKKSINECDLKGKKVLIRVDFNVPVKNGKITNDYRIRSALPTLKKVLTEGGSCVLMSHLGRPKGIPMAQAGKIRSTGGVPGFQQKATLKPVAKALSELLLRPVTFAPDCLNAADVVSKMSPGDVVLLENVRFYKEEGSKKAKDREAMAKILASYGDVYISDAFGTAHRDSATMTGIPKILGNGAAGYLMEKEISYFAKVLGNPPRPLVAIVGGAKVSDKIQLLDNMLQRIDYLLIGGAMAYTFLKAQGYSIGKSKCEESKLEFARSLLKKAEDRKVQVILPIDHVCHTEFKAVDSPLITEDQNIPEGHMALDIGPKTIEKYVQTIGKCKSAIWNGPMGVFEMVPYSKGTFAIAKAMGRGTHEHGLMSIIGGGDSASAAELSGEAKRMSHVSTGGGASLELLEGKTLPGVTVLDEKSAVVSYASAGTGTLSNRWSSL
Chain of Thyrotropin-releasing hormone receptor (Homo sapiens) (P34981 whole entry, looked up): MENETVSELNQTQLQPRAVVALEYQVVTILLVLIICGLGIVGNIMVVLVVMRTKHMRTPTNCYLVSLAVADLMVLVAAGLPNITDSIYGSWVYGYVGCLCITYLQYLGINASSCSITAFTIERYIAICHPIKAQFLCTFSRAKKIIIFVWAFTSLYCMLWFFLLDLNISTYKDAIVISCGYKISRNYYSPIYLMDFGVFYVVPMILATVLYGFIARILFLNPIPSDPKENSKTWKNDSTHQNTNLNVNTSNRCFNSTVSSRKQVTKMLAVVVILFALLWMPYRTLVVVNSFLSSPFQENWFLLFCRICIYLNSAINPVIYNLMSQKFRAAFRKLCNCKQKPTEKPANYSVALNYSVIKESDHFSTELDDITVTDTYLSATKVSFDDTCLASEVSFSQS
Chain of Thyrotropin receptor (Homo sapiens) (P16473 whole entry, looked up): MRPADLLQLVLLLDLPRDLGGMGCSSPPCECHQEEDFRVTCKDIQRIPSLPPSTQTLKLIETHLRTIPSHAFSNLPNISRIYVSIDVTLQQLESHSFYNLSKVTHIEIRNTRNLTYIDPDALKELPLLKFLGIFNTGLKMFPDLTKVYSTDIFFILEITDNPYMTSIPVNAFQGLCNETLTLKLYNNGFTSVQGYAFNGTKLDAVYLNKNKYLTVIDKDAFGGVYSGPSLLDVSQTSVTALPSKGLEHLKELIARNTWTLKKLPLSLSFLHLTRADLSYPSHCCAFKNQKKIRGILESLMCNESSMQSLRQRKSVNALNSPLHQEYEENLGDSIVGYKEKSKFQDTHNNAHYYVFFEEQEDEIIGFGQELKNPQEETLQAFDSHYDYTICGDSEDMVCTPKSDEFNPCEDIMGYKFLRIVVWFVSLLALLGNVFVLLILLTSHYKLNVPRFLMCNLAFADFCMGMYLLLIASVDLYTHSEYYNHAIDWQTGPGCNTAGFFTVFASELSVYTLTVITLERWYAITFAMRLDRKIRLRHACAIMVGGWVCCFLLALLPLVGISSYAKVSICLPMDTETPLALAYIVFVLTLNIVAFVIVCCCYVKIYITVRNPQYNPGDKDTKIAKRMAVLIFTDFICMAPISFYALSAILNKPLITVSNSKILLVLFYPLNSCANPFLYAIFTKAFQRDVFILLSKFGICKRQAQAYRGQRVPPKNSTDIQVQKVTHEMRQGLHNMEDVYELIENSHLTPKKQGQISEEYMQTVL
Chain of Transient receptor potential cation channel subfamily V member 1 (Homo sapiens) (Q8NER1 whole entry, looked up): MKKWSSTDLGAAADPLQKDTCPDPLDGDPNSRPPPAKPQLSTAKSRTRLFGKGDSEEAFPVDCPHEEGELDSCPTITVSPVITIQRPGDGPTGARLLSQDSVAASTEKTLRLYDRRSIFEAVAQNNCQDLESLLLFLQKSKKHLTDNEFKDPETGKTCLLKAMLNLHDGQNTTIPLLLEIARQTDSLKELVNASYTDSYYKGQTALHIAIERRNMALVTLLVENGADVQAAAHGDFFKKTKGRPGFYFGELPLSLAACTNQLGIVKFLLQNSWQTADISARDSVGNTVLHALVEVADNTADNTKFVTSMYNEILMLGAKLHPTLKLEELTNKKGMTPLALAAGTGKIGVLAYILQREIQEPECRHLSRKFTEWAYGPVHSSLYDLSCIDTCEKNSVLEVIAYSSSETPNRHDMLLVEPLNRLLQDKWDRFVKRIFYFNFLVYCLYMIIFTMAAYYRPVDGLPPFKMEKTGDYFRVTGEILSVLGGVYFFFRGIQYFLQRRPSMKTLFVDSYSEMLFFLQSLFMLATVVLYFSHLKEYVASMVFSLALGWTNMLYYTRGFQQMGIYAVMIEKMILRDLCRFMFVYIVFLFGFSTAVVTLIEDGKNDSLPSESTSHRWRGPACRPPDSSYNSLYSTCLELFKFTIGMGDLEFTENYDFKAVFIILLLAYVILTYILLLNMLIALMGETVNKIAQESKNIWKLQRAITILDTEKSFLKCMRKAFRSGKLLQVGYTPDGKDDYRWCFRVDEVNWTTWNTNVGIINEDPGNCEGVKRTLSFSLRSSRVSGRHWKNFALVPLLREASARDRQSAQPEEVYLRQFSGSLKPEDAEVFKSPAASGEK
Chain of phosphoglycerate mutase (Leishmania major) (Q4Q090 1-553): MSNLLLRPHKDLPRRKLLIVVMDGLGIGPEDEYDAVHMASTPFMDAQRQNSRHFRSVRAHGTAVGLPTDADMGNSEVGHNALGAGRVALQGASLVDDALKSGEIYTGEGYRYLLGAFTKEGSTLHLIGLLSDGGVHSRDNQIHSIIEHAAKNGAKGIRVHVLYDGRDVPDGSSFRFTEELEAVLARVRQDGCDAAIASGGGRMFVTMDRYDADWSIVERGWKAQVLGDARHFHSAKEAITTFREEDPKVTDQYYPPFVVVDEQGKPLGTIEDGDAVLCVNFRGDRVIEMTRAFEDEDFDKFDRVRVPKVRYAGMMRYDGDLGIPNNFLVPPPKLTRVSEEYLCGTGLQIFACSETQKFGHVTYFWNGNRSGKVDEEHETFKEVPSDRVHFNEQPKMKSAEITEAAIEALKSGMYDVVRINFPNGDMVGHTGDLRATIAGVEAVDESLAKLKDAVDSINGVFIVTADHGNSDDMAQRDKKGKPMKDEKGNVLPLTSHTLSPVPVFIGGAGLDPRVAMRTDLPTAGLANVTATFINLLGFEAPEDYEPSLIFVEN

Regarding `COc1cc2c(CCNC(C)=O)c[nH]c2cc1O`, the result in assay [1], in [2] and in assay [9] was inactive. For the same compound, the Potency result in assay [3], in assay [4], in assay [5], in assay [6], in [8] and in assay [10] was “inactive” throughout. Also, the Potency result in assay [11], in assay [12], in [13], in [14], in assay [15] and in assay [16] was “inactive” throughout. For the same compound, the activation in assay [7] was 0.875% (inactive). In assay [8], the viability change was -0.977%.
Take `Cc1ccc2c(c1)C(N1CCN(C)CC1)=Nc1cccnc1N2`: the result in [1], in [2] and in assay [9] was inactive. The Potency entry in assay [3], in assay [4], in assay [6], in assay [8], in [17] and in assay [10] was “inactive” in each case. Also, the Potency entry in assay [11], in assay [12], in assay [13], in assay [14], in assay [15] and in assay [16] was “inactive” in each case. Further, the Potency in [5] was 4.47 µM (active). Also, the activation in [7] was -0.312% (inactive). For the same compound, the viability change in assay [8] came out at 3.55%.
Consider `CC(C)(C)NCC(O)COc1cccc2[nH]c(=O)[nH]c12` (stereo not drawn), for which the outcome in assay [1], in assay [2] and in assay [9] was inactive. For the same compound, the Potency entry in assay [3], in assay [4], in assay [5], in assay [6], in assay [8] and in assay [17] was “inactive” throughout. For the same compound, the Potency result in assay [10], in [11], in assay [12], in assay [14], in assay [15] and in assay [16] was “inactive” throughout. Also, the activation in [7] was 1.12% (inactive). Besides, in [8], the viability change was -1.12%.
Turning to `N[C@@H](Cc1c[nH]c2ccccc12)C(=O)O`, the result in assay [1], in assay [2] and in assay [9] was inactive. The Potency entry in assay [3], in [4], in assay [5], in assay [6], in assay [8] and in assay [17] was “inactive” in each case. Besides, the Potency result in assay [11], in assay [12], in assay [13], in assay [14], in assay [15] and in assay [16] was “inactive” each time. For the same compound, the activation in assay [7] was -0.125% (inactive). For the same compound, in [8], the viability change is -4.03%.
For the compound `COc1ccccc1N1CCN(CCCCNC(=O)c2ccc3ccccc3c2)CC1`, the result in assay [1], in [2] and in [9] was inactive. The Potency entry in assay [3], in assay [4], in assay [6], in assay [8], in [10] and in assay [11] was “inactive” each time. For the same compound, the Potency result in [12], in assay [13], in assay [14], in [15] and in [16] was “inactive” throughout. Further, in assay [5], the Potency is 8.91 µM (active). In addition, in assay [7], the activation was 3% (inactive). For the same compound, the viability change in assay [8] is 4.82%.
As for `CC1CNCCN1S(=O)(=O)c1cccc2cnccc12` (stereo not drawn), the result in assay [1], in assay [2] and in assay [9] was inactive. The Potency result in [3], in [4], in assay [5], in assay [6], in assay [17] and in assay [10] was “inactive” in each case. Moreover, the Potency result in [11], in [12], in assay [13] and in assay [14] was “inactive” throughout. For the same compound, in [7], the activation is 1.25% (inactive). For the same compound, the Potency in [16] is 22.4 µM (active).
Consider `CNc1cc(NS(=O)(=O)c2ccc(N)cc2)nc(NC)n1`, for which the outcome in [1] and in [2] was inactive. In addition, the Potency result in assay [3], in [4], in assay [5], in assay [6], in assay [8] and in [17] was “inactive” in each case. For the same compound, the Potency result in assay [10], in [11], in assay [12], in assay [13], in assay [14] and in [15] was “inactive” each time. For the same compound, the Potency entry in assay [16] was “inactive”. In addition, the activation in assay [7] was 0.25% (inactive). Also, the viability change in [8] is 6.74%.
